Common to all, as to test: HT-SELEX; 20 mM HEPES pH 7, 140 mM KCl, 5 mM NaCl, 1 mM K2HPO4, 2 mM MgSO4, 100 uM EGTA, ZnSO4, 0.1% Tween20; room temperature, 1 h; high values mean tight binding
Common to all, as to conditions: protein: ivt; tags: eGFP (N-terminal); dsDNA, one strand shown

One test concerns the target ZNF721 full-length (Homo sapiens, UniProt Q8TF20-2 1-923). The method in brief:
(§1)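 The binding signal is a relative k-mer count in selected reads, and higher values mean tighter binding. To obtain these reads, bead-bound tagged transcription factor (full-length or DNA-binding-domain fragment, produced in HEK293 lysate or cell-free extract) was mixed with a randomized 40-base DNA library for 1 h at room temperature in low-stringency HEPES/KCl buffer with Tween20. Bound DNA was recovered by washing and heat elution, PCR-amplified through successive cycles and sequenced on Illumina (~3 million 60 bp reads per sample).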

The next test addresses ZNF721 DBD1 (Homo sapiens, UniProt Q8TF20-2 29-461). The method in brief:
as §1

The next test concerns the target ZNF721 DBD2 (Homo sapiens, UniProt Q8TF20-2 395-923). In a few lines: as §1

Sequence of ZNF721 DBD2 (Q8TF20 383-911): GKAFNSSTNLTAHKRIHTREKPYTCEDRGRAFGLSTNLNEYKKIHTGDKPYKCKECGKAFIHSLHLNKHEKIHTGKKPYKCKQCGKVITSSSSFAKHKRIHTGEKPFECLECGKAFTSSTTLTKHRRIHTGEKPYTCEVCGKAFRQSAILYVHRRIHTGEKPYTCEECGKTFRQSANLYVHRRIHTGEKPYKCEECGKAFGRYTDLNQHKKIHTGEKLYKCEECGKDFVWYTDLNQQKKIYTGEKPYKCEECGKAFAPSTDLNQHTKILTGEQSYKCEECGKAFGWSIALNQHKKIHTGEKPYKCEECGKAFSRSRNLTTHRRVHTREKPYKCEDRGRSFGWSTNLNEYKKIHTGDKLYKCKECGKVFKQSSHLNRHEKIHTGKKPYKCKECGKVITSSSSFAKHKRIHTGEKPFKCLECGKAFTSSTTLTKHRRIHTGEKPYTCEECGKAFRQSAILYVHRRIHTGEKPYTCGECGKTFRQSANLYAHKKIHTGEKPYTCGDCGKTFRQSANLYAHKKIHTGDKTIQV
Sequence of ZNF721 DBD1 (Q8TF20 17-449): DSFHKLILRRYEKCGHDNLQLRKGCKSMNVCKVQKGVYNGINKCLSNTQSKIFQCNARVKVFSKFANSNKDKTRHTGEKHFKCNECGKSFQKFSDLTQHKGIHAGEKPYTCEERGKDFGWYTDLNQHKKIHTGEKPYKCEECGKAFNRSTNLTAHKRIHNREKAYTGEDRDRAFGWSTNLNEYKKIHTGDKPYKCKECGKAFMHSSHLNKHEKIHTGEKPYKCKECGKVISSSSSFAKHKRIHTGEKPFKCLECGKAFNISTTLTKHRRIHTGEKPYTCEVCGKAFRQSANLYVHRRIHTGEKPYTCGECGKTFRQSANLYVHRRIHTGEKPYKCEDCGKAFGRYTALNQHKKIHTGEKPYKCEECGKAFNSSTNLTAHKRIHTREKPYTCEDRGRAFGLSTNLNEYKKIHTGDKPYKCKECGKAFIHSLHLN
Sequence of ZNF721 full-length (Q8TF20 other isoform, or with tags, fused parts or gaps): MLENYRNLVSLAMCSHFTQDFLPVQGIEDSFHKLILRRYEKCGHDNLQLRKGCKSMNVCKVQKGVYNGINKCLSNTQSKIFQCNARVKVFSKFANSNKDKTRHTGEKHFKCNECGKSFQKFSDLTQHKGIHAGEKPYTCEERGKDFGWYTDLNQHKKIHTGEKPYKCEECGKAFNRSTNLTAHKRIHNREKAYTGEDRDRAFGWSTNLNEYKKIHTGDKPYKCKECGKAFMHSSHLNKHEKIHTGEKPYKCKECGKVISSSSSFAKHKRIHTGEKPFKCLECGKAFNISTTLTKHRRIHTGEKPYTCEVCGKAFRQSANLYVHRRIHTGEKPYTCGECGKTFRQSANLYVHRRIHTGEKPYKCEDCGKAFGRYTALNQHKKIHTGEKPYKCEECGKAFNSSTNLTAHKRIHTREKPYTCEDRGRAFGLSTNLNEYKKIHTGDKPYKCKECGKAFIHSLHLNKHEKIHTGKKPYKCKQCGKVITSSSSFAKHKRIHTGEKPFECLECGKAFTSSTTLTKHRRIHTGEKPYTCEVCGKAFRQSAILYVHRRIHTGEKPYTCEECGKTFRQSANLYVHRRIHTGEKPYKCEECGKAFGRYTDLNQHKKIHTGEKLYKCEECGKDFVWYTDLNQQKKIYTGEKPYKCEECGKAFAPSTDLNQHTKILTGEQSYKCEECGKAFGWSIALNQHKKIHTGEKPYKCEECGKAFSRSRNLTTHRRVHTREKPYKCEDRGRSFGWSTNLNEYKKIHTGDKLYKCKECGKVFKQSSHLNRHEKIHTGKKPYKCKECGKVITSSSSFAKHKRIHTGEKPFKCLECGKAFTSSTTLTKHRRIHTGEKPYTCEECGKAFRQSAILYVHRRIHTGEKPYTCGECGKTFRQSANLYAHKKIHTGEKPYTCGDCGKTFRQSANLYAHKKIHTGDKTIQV

Consider AAAAAAGGTA, for which the binding signal was determined as 0.109 relative 10-mer count with ZNF721 full-length, 0.00752 relative 10-mer count in the test with ZNF721 DBD1 and 0.0674 relative 10-mer count with ZNF721 DBD2.
As to AGCATCTCCA, the binding signal with ZNF721 full-length is 0.132 relative 10-mer count; with ZNF721 DBD1, 0.0129 relative 10-mer count; with ZNF721 DBD2 it was 0.121 relative 10-mer count.
Consider CCAACCCCAC, for which the binding signal was 0.128 relative 10-mer count with ZNF721 full-length, 0.00482 relative 10-mer count with ZNF721 DBD1 and 0.00288 relative 10-mer count in the test with ZNF721 DBD2.
Consider CCACACCACC, for which the binding signal with ZNF721 full-length worked out at 0.135 relative 10-mer count; with ZNF721 DBD1, 0.0055 relative 10-mer count; in the test with ZNF721 DBD2, 0.00623 relative 10-mer count.
As for CCCTCGCCCC, the binding signal came out at 0.167 relative 10-mer count with ZNF721 full-length, 0.00702 relative 10-mer count in the test with ZNF721 DBD1 and 0.00336 relative 10-mer count with ZNF721 DBD2.
On to AAAAGCTGCC, for which the binding signal is 0.103 relative 10-mer count with ZNF721 full-length, 0.0372 relative 10-mer count in the test with ZNF721 DBD1 and 0.00108 relative 10-mer count with ZNF721 DBD2.
With CCCCACACCC, the figures for the binding signal with ZNF721 full-length, with ZNF721 DBD1 and with ZNF721 DBD2 were 0.274 relative 10-mer count, 0.01 relative 10-mer count and 0.00443 relative 10-mer count, respectively.
As to CCCACCCGAC, the values for the binding signal in the test with ZNF721 full-length, with ZNF721 DBD1 and with ZNF721 DBD2 were 0.114 relative 10-mer count, 0.00449 relative 10-mer count and 0.00479 relative 10-mer count, respectively.
The matching figures for CAAAAAAACA: 0.365 relative 10-mer count, 0.00349 relative 10-mer count and 0.263 relative 10-mer count.
Regarding CCCCGCCCCC, the figures for the binding signal with ZNF721 full-length, with ZNF721 DBD1 and with ZNF721 DBD2 were 0.297 relative 10-mer count, 0.0122 relative 10-mer count and 0.00228 relative 10-mer count, respectively.
The matching figures for CCCCAACCCC: 0.283 relative 10-mer count, 0.0104 relative 10-mer count and 0.00288 relative 10-mer count.
In the case of CCCACACCCA, the figures for the binding signal with ZNF721 full-length, with ZNF721 DBD1 and with ZNF721 DBD2 were 0.107 relative 10-mer count, 0.00468 relative 10-mer count and 0.00455 relative 10-mer count, respectively.
The matching figures for AAAAAGCAGT: 0.497 relative 10-mer count, 0.0214 relative 10-mer count and 0.383 relative 10-mer count.
In the case of CCCCAGCCCC, the binding signal with ZNF721 full-length turned out to be 0.202 relative 10-mer count; with ZNF721 DBD1, 0.0083 relative 10-mer count; in the test with ZNF721 DBD2 it was 0.0018 relative 10-mer count.
As to CCCCCTCCGC, the binding signal with ZNF721 full-length turned out to be 0.124 relative 10-mer count; with ZNF721 DBD1, 0.00725 relative 10-mer count; with ZNF721 DBD2, 0.00372 relative 10-mer count.
The matching figures for AAAACAAGCA: 0.157 relative 10-mer count, 0.00638 relative 10-mer count and 0.0831 relative 10-mer count.
The matching figures for CTTTTTTTTC: 0.171 relative 10-mer count, 0.0293 relative 10-mer count and 0.0669 relative 10-mer count.
CCTCCCCCCC: the binding signal with ZNF721 full-length turned out to be 0.236 relative 10-mer count; with ZNF721 DBD1, 0.0115 relative 10-mer count; with ZNF721 DBD2, 0.00707 relative 10-mer count.
On to CCCGCCCTCC, for which the figures for the binding signal with ZNF721 full-length, with ZNF721 DBD1 and with ZNF721 DBD2 were 0.158 relative 10-mer count, 0.00803 relative 10-mer count and 0.0018 relative 10-mer count, respectively.
The matching figures for CTCCTCCCCC: 0.119 relative 10-mer count, 0.00633 relative 10-mer count and 0.00216 relative 10-mer count.
Consider CCCTACCACC, for which the binding signal with ZNF721 full-length is 0.104 relative 10-mer count; in the test with ZNF721 DBD1, 0.00578 relative 10-mer count; with ZNF721 DBD2, 0.0144 relative 10-mer count.
The matching figures for CCCACCCCTA: 0.119 relative 10-mer count, 0.00431 relative 10-mer count and 0.00324 relative 10-mer count.
With AGGGGGGAGG, the binding signal was 0.149 relative 10-mer count with ZNF721 full-length, 0.00789 relative 10-mer count with ZNF721 DBD1 and 0.00384 relative 10-mer count with ZNF721 DBD2.
Regarding CACCCTCCCA, the figures for the binding signal with ZNF721 full-length, with ZNF721 DBD1 and with ZNF721 DBD2 were 0.123 relative 10-mer count, 0.00555 relative 10-mer count and 0.00443 relative 10-mer count, respectively.
The matching figures for CGCCCACCCA: 0.147 relative 10-mer count, 0.00449 relative 10-mer count and 0.00216 relative 10-mer count.
As to CTCCCCGCCC, the binding signal with ZNF721 full-length was determined as 0.131 relative 10-mer count; in the test with ZNF721 DBD1, 0.00583 relative 10-mer count; in the test with ZNF721 DBD2, 0.00372 relative 10-mer count.
Consider AAAAAGCTAT, for which the binding signal was 0.425 relative 10-mer count with ZNF721 full-length, 0.225 relative 10-mer count with ZNF721 DBD1 and 0.00192 relative 10-mer count with ZNF721 DBD2.
For the sequence AGGTGGTGGG, the binding signal with ZNF721 full-length came out at 0.113 relative 10-mer count; with ZNF721 DBD1, 0.00601 relative 10-mer count; with ZNF721 DBD2, 0.00587 relative 10-mer count.
For the sequence CCCACCCTCA, the binding signal with ZNF721 full-length was found to be 0.114 relative 10-mer count; in the test with ZNF721 DBD1 it was 0.00573 relative 10-mer count; in the test with ZNF721 DBD2, 0.00971 relative 10-mer count.
With CCTACCACCC, the binding signal was 0.111 relative 10-mer count in the test with ZNF721 full-length, 0.00619 relative 10-mer count with ZNF721 DBD1 and 0.0101 relative 10-mer count with ZNF721 DBD2.
For ACCCACCTCC, the binding signal amounted to 0.125 relative 10-mer count with ZNF721 full-length, 0.00505 relative 10-mer count with ZNF721 DBD1 and 0.00527 relative 10-mer count with ZNF721 DBD2.
As to CCACCACCGC, the binding signal amounted to 0.11 relative 10-mer count with ZNF721 full-length, 0.00482 relative 10-mer count with ZNF721 DBD1 and 0.00503 relative 10-mer count with ZNF721 DBD2.
As for CCCCCCGCCC, the binding signal came out at 0.28 relative 10-mer count in the test with ZNF721 full-length, 0.0116 relative 10-mer count in the test with ZNF721 DBD1 and 0.00336 relative 10-mer count with ZNF721 DBD2.
In the case of CGACCCACCC, the binding signal with ZNF721 full-length was determined as 0.126 relative 10-mer count; with ZNF721 DBD1, 0.00477 relative 10-mer count; with ZNF721 DBD2, 0.00324 relative 10-mer count.
For CCCACCCCTC, the binding signal worked out at 0.188 relative 10-mer count with ZNF721 full-length, 0.01 relative 10-mer count in the test with ZNF721 DBD1 and 0.00527 relative 10-mer count with ZNF721 DBD2.
Take GGCGGGGGGA: the binding signal came to 0.126 relative 10-mer count with ZNF721 full-length, 0.00619 relative 10-mer count with ZNF721 DBD1 and 0.0024 relative 10-mer count with ZNF721 DBD2.
Regarding CCTCCGCCCC, the binding signal came out at 0.161 relative 10-mer count with ZNF721 full-length, 0.00789 relative 10-mer count with ZNF721 DBD1 and 0.003 relative 10-mer count in the test with ZNF721 DBD2.
GCCACCCCAC: the results for the binding signal with ZNF721 full-length, with ZNF721 DBD1 and in the test with ZNF721 DBD2 were 0.129 relative 10-mer count, 0.00472 relative 10-mer count and 0.00491 relative 10-mer count, respectively.
Turning to CTCCCTCCCC, the values for the binding signal in the test with ZNF721 full-length, with ZNF721 DBD1 and with ZNF721 DBD2 were 0.143 relative 10-mer count, 0.00927 relative 10-mer count and 0.00312 relative 10-mer count, respectively.
As to GCTTTTTTCA, the binding signal is 0.21 relative 10-mer count with ZNF721 full-length, 0.076 relative 10-mer count with ZNF721 DBD1 and 0.0334 relative 10-mer count with ZNF721 DBD2.
As to AAAAAGCTCA, the binding signal in the test with ZNF721 full-length amounted to 0.112 relative 10-mer count; in the test with ZNF721 DBD1, 0.0408 relative 10-mer count; in the test with ZNF721 DBD2, 0.00407 relative 10-mer count.
